Source: PubChem
MmCpn inh: Inhibitors of TCP-1 ring complex (TRiC) of Methanococcus maripaludis (MmCpn): qHTS; Chaperonin Mm-Cpn (Methanococcus maripaludis); AID 504842, 2011; 330,000 compounds, 0.031% hits; purified Mm-Cpn ATPase, ADP Transcreener TR-FRET; Potency, µM (highest dose often 76.9 µM), actives largely listed as inhibitors; note: nearly all actives have a fitted effect of over 80% in size
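Inhibition of chaperonin ATP hydrolysis is measured as reduced ADP production, detected by competitive TR-FRET in which signal falls with ADP. Final enzyme 25 nM and ATP 10 uM, reacted 30 min at 37°C.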
AT treatment: qHTS Assay for Identifying a Potential Treatment of Ataxia-Telangiectasia; AID 485349, 2010; F2112 A-T fibroblasts, KAP-1 phosphorylation AlphaLISA; neocarzinostatin DNA damage 30 min before lysis; Potency, µM (doses to about 57.5 µM), actives largely listed as activators; 320,000 compounds, 0.19% hits; note: nearly all actives have a fitted effect of over 45% in size
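hTERT-immortalized A-T patient fibroblasts (F2112), 500 cells/well in OPTI-MEM, 1% FBS, got compounds for 60 min, then NCS for 30 min at 37C. Lysates were then assayed for phospho-KAP-1 by AlphaLISA (anti-pKAP1 donor, anti-KAP1 acceptor beads), 6 hr at 25C.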
CCT chaperon mod: High-Throughput Screening for Modulators of Cytosolic Chaperonin Activity | purified chaperonin ATPase assay, HTRF ADP detection, 30 min | activity change, % (no concentration beside the values), hits read low | 360,000 compounds, 0.3% hits; in the data active = activity change below about -30%
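We incubate TRiC, 40 or 20 nM final, with library compounds at 76 uM and 10 uM ATP for 30 min at 37 °C. ADP formed is detected with Transcreener HTRF reagents after 30 min at room temperature.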
Apoferritin bind: qHTS Assay for Identification of Novel General Anesthetics; Potency, µM (doses to about 77.5 µM), actives largely listed as inhibitors; Ferritin light chain (Equus caballus), P02791; 350,000 compounds, 0.074% hits; apoferritin/1-aminoanthracene competitive binding, fluorescence; note: nearly all actives have a fitted effect of over 20% in size
Target sequence (P02791 2-175 limits assumed): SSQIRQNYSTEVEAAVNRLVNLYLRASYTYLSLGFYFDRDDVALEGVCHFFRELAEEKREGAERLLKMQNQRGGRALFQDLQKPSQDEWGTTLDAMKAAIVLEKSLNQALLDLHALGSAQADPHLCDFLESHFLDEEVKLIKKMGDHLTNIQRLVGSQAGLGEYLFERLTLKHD
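Horse-spleen apoferritin (10 uM) in 50% saturated 1-aminoanthracene in PBS was incubated 10 min at room temperature with compound. Fluorescence (ex 380, em 535 nm) was normalized to free and bound 1-AMA, with concentration-response fitted by a four-parameter Hill equation.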
Numbers stand for hits; 0 = inactive; ? = inconclusive; - = no result shown; [ ] = dose if it differs, or a comment. Hits are enriched below; roughly 0.47% of the tested compounds scored in any of these assays. Unless noted, calls come from the whole dose curve; as a rule, active = well fitted curve in the direction sought with a large enough effect; inconclusive = small, poorly fitted or top-dose-only effect, or another doubt; inactive = no such curve, though single readings can be large; an effect the other way counts as inactive or inconclusive.

SMILES	MmCpn inh	AT treatment	CCT chaperon mod	Apoferritin bind
COc1cccc(-c2nc(CS(=O)CC(=O)NCc3ccccc3Cl)c(C)o2)c1 (stereo unspecified)	0	0	0	28.2µM
COc1ccc(N2CCN(S(=O)(=O)CCNC(=O)c3ccc(OC(C)C)cc3)CC2)cc1	-	-	-	0
O=C(NCc1ccccc1Cl)c1ccc(NC(=O)c2nsc3ccccc23)cc1	-	-	-	0
CCCn1c(=O)c2sccc2n2c(CCCC(=O)NCCc3ccc(Cl)cc3)nnc12	-	-	-	0
O=c1c2ccccc2sc2ccccc12	-	-	-34.6	-
O=C(CN(CC1CCCO1)C(=O)CNS(=O)(=O)c1ccc(Cl)cc1)NCc1ccco1 (stereo unspecified)	0	0	-46	0
Cc1nc2ccc3nc(NC(=O)c4ccc5c(c4)OCCO5)sc3c2s1	0	25.1µM	0	0
Cc1ccc(C)c(S(=O)(=O)N2CCNCC2)c1	0	0	-34	0
Cc1c(Cl)cccc1NC(=O)c1ccc2c(c1)nnn2C1CCCC1	-	-	-	0
COc1ccc(CNc2nc3ccccc3n2CCN2CCOCC2)cc1	0	0	-45	0
CCCNC(=O)N1CCN(S(=O)(=O)c2ccc3c(ccn3C)c2)CC1	-	-	-	0
COc1ccc(CCN2CC(C(=O)NCc3cccc4[nH]ccc34)CCC2=O)cc1 (stereo unspecified)	0	0	0	0
Cc1ccccc1C(=O)OCc1cc(=O)n2nc(C3CC3)sc2n1	-	-	-	0
c1ccc(Nc2ccnc(Nc3ccccc3)n2)cc1	0	20µM	0	0
Cc1ccc2scc(N3CCCC(C)C3)c(=O)c2c1 (stereo unspecified)	-	-	-	0
CC1C/C(=C/c2ccncc2)C(=O)/C(=C/c2ccncc2)C1 (stereo unspecified)	0	0	-37.8	0
O=C(NCc1nc2ccccc2[nH]1)C1=C[C@H](c2ccccc2)C[C@H](OCCCCO)O1	0	39.8µM	0	0
Cc1ccc(-c2cc(C(F)(F)F)c(C#N)c(SCC(=O)O)n2)cc1	0	0	0	0
CCCC(C)c1nc(C(N)=O)c2[nH]c(=O)n(-c3ccc(OC)cc3OC)c2n1 (stereo unspecified)	0	0	-78	0
COc1ccc(NC(=S)NCc2ccc(F)cc2)cc1	0	22µM	0	0
O=C1/C(=C/c2ccncc2)Cc2ccccc21	0	0	0	-
CC(=O)Nc1ccc(NS(=O)(=O)c2c(Cl)cccc2Cl)cc1	0	39.8µM	0	0
CC(=O)c1ccc(NC(=O)CN2CCN(CC(=O)Nc3ccc(C(C)=O)cc3)CC2)cc1	0	0	0	0
CCCNC(=O)N1CCN(Cc2ccco2)CC1	0	0	-63	0
Cc1ccc(S(=O)(=O)NC(=O)NN2CC3CCCC3C2)cc1 (stereo unspecified)	0	0	-43.8	0
SMILES	MmCpn inh	AT treatment	CCT chaperon mod	Apoferritin bind
Cc1ccc2cccc(SCC(=O)NCc3ccco3)c2n1	0	0	0	0
CCC(=O)c1ccc2c(c1)OCCO2	0	10µM	0	0
CC(=O)Nc1ccc(S(=O)(=O)N2CCN(S(=O)(=O)c3ccccc3)CC2)cc1	0	0	0	0
COc1cc(S(=O)(=O)n2ccc(C)n2)ccc1Cl	0	0	-47.9	0
CCc1ccc(C2c3c(n[nH]c3C)C(=O)N2c2ccc(C)cc2)cc1 (stereo unspecified)	-	-	-	0
Cc1ccn2c(NCc3ccccc3)c(-c3cccc(SC4CCCCC4)c3)nc2c1	0	?	0	-
O=[N+]([O-])c1ccccc1-c1ccc(C(=S)N2CCCC2)o1	0	0	0	56.2µM
CCc1ccccc1NC(=O)c1ccc(F)c(S(=O)(=O)N2CCN(c3ccccc3OC)CC2)c1	-	-	-	0
COc1ccccc1CCNC(=O)C(=O)NCC(c1cccs1)S(=O)(=O)c1ccc(F)cc1 (stereo unspecified)	-	-	-	0
Cc1ccccc1Nc1c(-c2ccncc2)nc2ccc(Br)cn12	0	0	0	0
Cc1ccc2c(C(=O)N3CCN(c4ccccc4)CC3)cc(-c3cccnc3)nc2c1C	0	0	-42.7	0
COc1ccc(-c2cc(NC=O)c3ncc(-c4ccc(OC)c(OC)c4)n3c2)c(OC)c1	-	-	0	-
COc1cccc(CN2CC(C(=O)N(C)Cc3nc(C)cs3)CCC2=O)c1 (stereo unspecified)	0	0	-30.9	0
CC(C)CCN1CCc2nc(-c3ccccc3)c3c(c2C1)COC(C)C3 (stereo unspecified)	-	-	-	0[15.3 µM]
CCOC(=O)c1cnc2ccc(OCC)cc2c1N1CCN(c2ccccc2OC)CC1	0	-	0	0
CC1(C)CC(=O)C2=C(C1)O[C@@]1(CCCCN3C(=O)c4ccccc4C3=O)Cc3ccccc3C2O1	0[15.4 µM]	0[11.5 µM]	-	?
CC1CCCN(S(=O)(=O)c2ccc(NC(=O)c3cccc(-n4cnnn4)c3)cc2)C1 (stereo unspecified)	0	0	0	14µM
Cc1cc(Nc2ccccc2)n2nc(C)c(-c3ccccc3)c2n1	0	28µM	0	0
CC(C)N(C(=O)c1ccc(C(=O)Nc2ccc([N+](=O)[O-])cc2)cc1)C(C)C	0	0	-31.9	0
Cc1cc(CN(C)C(=O)c2ccc3nc(Cc4ccccc4F)oc3c2)n[nH]1	0	0	0	0
CCC(=O)N1CCc2cc(CNC(=O)c3ccc(OC)cc3)ccc21	-	-	-	0
Cc1ccc2cccc(SCC(=O)Nc3ccc(F)cc3)c2n1	0	0	-74	0
CC(=O)Nc1ccc(S(=O)(=O)N2CCN(CC3CC4C=CC3C4)CC2)cc1 (stereo unspecified)	0	0	-43	0
COc1ccc(C(O)c2nc3ccccc3n2C(C)C)cc1 (stereo unspecified)	0	28µM	0	0
Cc1ccc(-c2cc(C(=O)N3CCCC3)c3ccccc3n2)s1	0	20µM	0	0
SMILES	MmCpn inh	AT treatment	CCT chaperon mod	Apoferritin bind
Cc1ccc(-c2ccc(/C=N/NC(=O)CN3CCCC3)o2)cc1Cl	0	0	0	18µM
O=C(CNCc1ccccn1)N1CCc2ccccc2C1	0	0	-43.6	0
O=S(=O)(NCc1ccccc1)NCc1ccccc1F	0	0	-51.8	0
C=CCNC(=O)C1=NN(c2c(F)c(F)cc(F)c2F)C(=O)CC1	0	7.08µM	0	0
O=C(O)c1cnc(-c2ccccc2)nc1C(F)(F)F	0	0	-51	0
CCC(C(=O)Nc1cc(C(F)(F)F)ccc1Cl)n1nc(C)c2sc3ccccc3c2c1=O (stereo unspecified)	-	-	-	0
Cc1nc(-c2ccc(S(=O)(=O)N(Cc3ccccc3)C(C)C)cc2)co1	-	-	-	0
CC(=O)Nc1cc(-c2cccc(C(=O)NCCN(C)C)c2)cn2c(-c3ccc(S(C)(=O)=O)cc3)cnc12	-	-	0	-
